Data from PubChem BioAssay (Tox21).
Results filed as inconclusive are left out. Active and inactive are the calls of the source. Unless noted, the call rests on the fitted dose curve; in most records, active means well fitted curve in the direction sought with a large enough effect in the repeat runs; inconclusive means weak or mixed curves; inactive means no such curve, though single readings can be large; an effect the other way counts as inactive or inconclusive.

What was measured:
[1] = A CellTox Green Cytotoxicity Assay to monitor cytotoxicity in HEK293 cells - 32 hour (AID 1224881); further: nearly all actives have a fitted effect of over 40% in size
Summary of the method: (§1)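 Fluorescence from a DNA-binding dye excluded by viable cells was measured repeatedly in the same HEK293 wells (600 cells/well) during continuous compound exposure at 37 C. Each assay gives one read point: 0, 8, 16, 24, 32 or 40 h.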

[2] = A CellTox Green Cytotoxicity Assay to monitor cytotoxicity in HepG2 cells - 0 hour (AID 1224882); further: nearly all actives have a fitted effect of over 35% in size
Summary of the method: (§2)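 Real-time cytotoxicity: fluorescence of a cell-impermeant cyanine dye binding DNA of dead HepG2 cells, measured repeatedly (0–40 h) during compound exposure at 37 C. Cells seeded 600/well with reagent, dosed after 5 h.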

[3] = A CellTox Green Cytotoxicity Assay to monitor cytotoxicity in HepG2 cells - 32 hour (AID 1224883); further: nearly all actives have a fitted effect of over 50% in size
Summary of the method: as §2

[4] = A CellTox Green Cytotoxicity Assay to monitor cytotoxicity in HEK293 cells - 8 hour (AID 1224884); further: nearly all actives have a fitted effect of over 35% in size
Summary of the method: as §1

[5] = qHTS RealTime-Glo MT Cell Viability Assay in HepG2 cells - 16 hour (AID 1224885); further: nearly all actives have a fitted effect of over 50% in size
Summary of the method: (§3)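 Tox21 10K library screened in qHTS format on HepG2 cells carrying RealTime-Glo reagents. Compounds were added after a 5 h preincubation, and the luminescent signal from continuous culture was measured repeatedly during 40 h treatment.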

[6] = qHTS RealTime-Glo MT Cell Viability Assay in HEK293 cells - 24 hour (AID 1224886); further: top concentration of the series differs between compounds; nearly all actives have a fitted effect of over 50% in size
Summary of the method: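 Luminescence generated by NanoLuc from substrate produced by living HEK293 cells served as the viability signal. Each value reflects the reading at its stated time point during continuous 40 h compound exposure at 37 C.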

[7] = qHTS RealTime-Glo MT Cell Viability Assay in HEK293 cells - 8 hour (AID 1224887); further: top concentration of the series differs between compounds; nearly all actives have a fitted effect of over 50% in size
Summary of the method: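 Luminescence, which tracks viable cell number through reduction of the prosubstrate to a NanoLuc substrate, was read over continuous 37 C culture. Cells (600/well) were premixed with reagent and rested 5 h before 23 nL of compound in DMSO was pinned.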

[8] = A CellTox Green Cytotoxicity Assay to monitor cytotoxicity in HEK293 cells - 16 hour (AID 1224888); further: nearly all actives have a fitted effect of over 35% in size
Summary of the method: as §1

[9] = qHTS RealTime-Glo MT Cell Viability Assay in HepG2 cells - 0 hour (AID 1224889); further: nearly all actives have a fitted effect of over 50% in size
Summary of the method: as §3

[10] = A CellTox Green Cytotoxicity Assay to monitor cytotoxicity in HepG2 cells - 8 hour (AID 1224890); further: nearly all actives have a fitted effect of over 45% in size
Summary of the method: as §2

[11] = qHTS assay to identify small molecule antagonists of the estrogen receptor alpha (ER-alpha) signaling pathway using the BG1 cell line in the presence of 0.1 nM 17-beta-estradiol - cell viability counter screen (AID 1259241); further: nearly all actives have a fitted effect of over 40% in size
Summary of the method: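 Live-cell protease activity (CellTiter-Fluor fluorescence, 30 min) was read in the same wells after VM7Luc4E2 cells had been exposed to compounds with 0.1 nM 17beta-estradiol for 22 hr at 37C.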

[12] = qHTS assay to identify small molecule antagonists of the androgen receptor (AR) signaling pathway using the MDA cell line in the presence of 0.5 nM R1881 - cell viability counter screen (AID 1259242); further: nearly all actives have a fitted effect of over 45% in size
Summary of the method: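 Live-cell protease activity was measured by CellTiter-Fluor fluorescence after 30 min. Before that, MDA-kb2 MMTV-luciferase cells had 16 hr at 37C without CO2, exposed to test compounds and 0.5 nM R1881 final.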

[13] = target: Estrogen receptor (Homo sapiens) (UniProt P03372); assay: qHTS assay to identify small molecule antagonists of the estrogen receptor alpha (ER-alpha) signaling pathway using the BG1 cell line in the presence of 0.1 nM 17-beta-estradiol (AID 1259244); further: nearly all actives have a fitted effect of over 50% in size
Summary of the method: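 Luciferase luminescence (ONE-Glo, 30 min at room temperature) was read after 22 hr at 37C exposure to compounds plus 17beta-estradiol at 0.1 nM final. Cells were VM7Luc4E2 with endogenous ER-alpha and an ERE-driven luciferase, pre-cultured 5 days in hormone-depleted medium.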

[14] = qHTS assay to identify small molecule phospholipidosis (PLD) inducers (AID 1259344; active means well fitted curve in the direction sought with a large enough effect; an effect the other way counts as inactive or inconclusive)
Summary of the method: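 Phospholipid accumulation was scored by imaging: fixed, Hoechst-counterstained HepG2 cells stained with LipidTOX Red after 24 h compound exposure at 37 C. Read-outs were pit count and pit intensity per well or per cell, with amiodarone and DMSO controls.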

[15] = qHTS assay to identify small molecule HDAC inhibitors (AID 1259364); further: nearly all actives have a fitted effect of over 45% in size; further: potency means the concentration at half of the fitted maximal effect
Summary of the method: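 Luminescence read after 30 min room-temperature HDAC-Glo incubation measures cellular class I/II HDAC activity. Compounds were applied for 2 hr at 37 C to HCT-116 wild-type cells seeded the day before.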

[16] = qHTS assay to identify small molecule HDAC inhibitors - cell viability counter screen (AID 1259365)
Summary of the method: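 HCT-116 (wild type), 1,500 cells/well, overnight 37C/5% CO2; compound in DMSO 2hr; CellTiter-Glo 30min RT; luminescence read.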

[17] = qHTS assay to identify small molecule agonists of the sonic hedgehog signaling (Shh) pathway - cell viability counter screen (AID 1259366); further: nearly all actives have a fitted effect of over 50% in size
Summary of the method: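 CellTiter-Fluor fluorescence read-out, 1 hr at 37C, added after 23hr compound exposure. Cells: 3T3 Gli1-Luc, an NIH/3T3 clone with stably integrated Gli1-Luc reporter, plated 4hr before compound.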

[18] = qHTS assay to identify small molecule agonists of the sonic hedgehog signaling (Shh) pathway (AID 1259368; calls by dose curve;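 further: NIH/3T3-derived 3T3Gli1-Luc cells carrying a stable Gli1-driven firefly luciferase reporter; series mostly up to about 92 µM; nearly all actives have a fitted effect of over 15% in size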)
Summary of the method: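 Luminescence was read after 30 min at room temperature with luciferase reagent. Before that, 3T3Gli1-Luc cells (NIH/3T3 clone, stable Gli1-Luc reporter; 2,000/well) were exposed to compounds for 24 hr at 37C, 5% CO2, compounds being added 4 hr post-plating.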

[19] = target: Androgen receptor (Homo sapiens) (UniProt P10275); assay: qHTS assay to identify small molecule antagonists of the androgen receptor (AR) signaling pathway using the MDA cell line in the presence of 0.5 nM R1881 (AID 1259243); further: nearly all actives have a fitted effect of over 50% in size
Summary of the method: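 Luminescent reporter readout (ONE-Glo, 30 min, room temperature) after 16 hr co-treatment of MDA-kb2 cells with test compounds and 0.5 nM R1881 final, at 37C without CO2. The MMTV-driven luciferase responds to both AR and GR.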

[20] = qHTS assay to identify small molecule antagonists of the sonic hedgehog signaling (Shh) pathway - cell viability counter screen (AID 1259367); further: nearly all actives have a fitted effect of over 55% in size; further: potency means the concentration at half of the fitted maximal effect
Summary of the method: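 Viability was read by CellTiter-Fluor fluorescence in the same wells, reagent added 23 hr into compound treatment and incubated 1 hr at 37C. The 3T3 Gli1-Luc reporter cells (2,000/well) received conditioned medium after compound and ran 24 hr.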
On the % scale 0 is the no-effect control and ±100 the full control effect.

Estrogen receptor (Homo sapiens), sequence (P03372 whole entry, looked up): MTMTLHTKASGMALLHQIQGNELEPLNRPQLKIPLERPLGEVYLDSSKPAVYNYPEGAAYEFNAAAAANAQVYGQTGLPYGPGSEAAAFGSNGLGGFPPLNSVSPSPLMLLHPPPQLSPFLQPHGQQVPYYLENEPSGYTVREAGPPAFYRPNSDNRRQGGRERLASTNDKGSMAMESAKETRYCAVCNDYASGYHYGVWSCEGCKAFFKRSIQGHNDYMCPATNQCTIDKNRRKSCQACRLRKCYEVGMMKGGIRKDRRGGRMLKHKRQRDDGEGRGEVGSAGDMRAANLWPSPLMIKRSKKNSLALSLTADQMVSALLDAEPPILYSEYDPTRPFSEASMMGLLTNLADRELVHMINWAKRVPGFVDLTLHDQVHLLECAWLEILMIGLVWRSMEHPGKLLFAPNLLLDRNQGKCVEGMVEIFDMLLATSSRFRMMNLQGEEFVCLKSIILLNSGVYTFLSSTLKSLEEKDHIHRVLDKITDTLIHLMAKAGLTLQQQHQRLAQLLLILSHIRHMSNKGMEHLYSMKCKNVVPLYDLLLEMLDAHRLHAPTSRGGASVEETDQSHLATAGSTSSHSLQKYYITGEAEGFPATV
Androgen receptor (Homo sapiens), sequence (P10275 whole entry, looked up): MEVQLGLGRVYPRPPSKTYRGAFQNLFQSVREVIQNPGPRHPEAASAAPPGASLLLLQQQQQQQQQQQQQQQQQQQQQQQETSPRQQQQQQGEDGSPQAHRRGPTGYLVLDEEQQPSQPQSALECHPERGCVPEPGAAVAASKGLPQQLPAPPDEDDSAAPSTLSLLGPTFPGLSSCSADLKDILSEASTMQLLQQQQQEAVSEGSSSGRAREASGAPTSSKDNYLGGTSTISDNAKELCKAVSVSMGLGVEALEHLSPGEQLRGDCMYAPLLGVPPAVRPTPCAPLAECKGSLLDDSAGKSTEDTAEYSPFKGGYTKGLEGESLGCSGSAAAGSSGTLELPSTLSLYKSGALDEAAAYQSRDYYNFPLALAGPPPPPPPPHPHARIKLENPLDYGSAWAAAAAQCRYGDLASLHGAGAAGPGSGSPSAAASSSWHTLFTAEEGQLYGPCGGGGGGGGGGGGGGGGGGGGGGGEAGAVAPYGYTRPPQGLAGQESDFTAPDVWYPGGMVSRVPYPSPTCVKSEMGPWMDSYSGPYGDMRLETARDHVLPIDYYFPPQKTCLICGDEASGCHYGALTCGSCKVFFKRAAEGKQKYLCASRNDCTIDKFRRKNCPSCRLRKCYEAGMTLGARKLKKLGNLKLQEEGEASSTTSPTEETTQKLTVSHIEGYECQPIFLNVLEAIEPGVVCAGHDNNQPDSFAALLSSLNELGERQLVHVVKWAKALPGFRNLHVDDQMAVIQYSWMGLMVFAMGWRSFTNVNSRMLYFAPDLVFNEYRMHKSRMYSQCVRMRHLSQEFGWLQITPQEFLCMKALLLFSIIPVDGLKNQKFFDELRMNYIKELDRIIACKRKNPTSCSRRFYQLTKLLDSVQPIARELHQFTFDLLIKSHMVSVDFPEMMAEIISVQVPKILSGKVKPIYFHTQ

CNCC(=O)c1ccc(O)c(O)c1
inactive: Potency [1] | outcome [2] | Potency [3] | Potency [4] | Potency [5] | Potency [6] | Potency [7] | Potency [8] | Potency [9] | Potency [10] | outcome [11] | outcome [12] | Potency [13] | PLD induction [14] -2.28% [at 7.66 µM] | Potency [15] | outcome [16] | Potency [17] | outcome [18]

CNC(=O)Oc1ccccc1C1OCCO1
inactive: Potency [1] | outcome [2] | Potency [3] | Potency [4] | Potency [5] | Potency [6] | Potency [7] | Potency [8] | Potency [9] | Potency [10] | outcome [11] | outcome [12] | Potency [19] | Potency [13] | Potency [15] | outcome [16] | Potency [17] | Potency [20] | outcome [18]

COC(=O)C(C)Oc1ccc(Oc2ccc(Cl)cc2Cl)cc1 (stereo not drawn)
inactive: Potency [1] | outcome [2] | Potency [3] | Potency [4] | Potency [5] | Potency [6] | Potency [7] | Potency [8] | Potency [9] | Potency [10] | outcome [11] | outcome [12] | Potency [15] | outcome [16] | Potency [17] | Potency [20] | outcome [18]

Cc1nc(N)nc(N)n1
inactive: Potency [1] | outcome [2] | Potency [3] | Potency [4] | Potency [5] | Potency [6] | Potency [7] | Potency [8] | Potency [9] | Potency [10] | outcome [11] | outcome [12] | Potency [19] | Potency [13] | Potency [15] | outcome [16] | Potency [20] | outcome [18]

O=[N+]([O-])c1cccc2cccnc12
inactive: Potency [1] | outcome [2] | Potency [3] | Potency [4] | Potency [5] | Potency [6] | Potency [7] | Potency [8] | Potency [9] | Potency [10] | outcome [11] | outcome [12] | Potency [13] | Potency [15] | outcome [16] | Potency [17] | Potency [20]

O=S(=O)(O)C(F)(F)C(F)(F)C(F)(F)C(F)(F)C(F)(F)C(F)(F)F
inactive: Potency [1] | outcome [2] | Potency [3] | Potency [4] | Potency [5] | Potency [6] | Potency [7] | Potency [8] | Potency [9] | Potency [10] | outcome [11] | outcome [12] | Potency [13] | Potency [15] | outcome [16] | Potency [17] | Potency [20]

O=C1c2ccccc2C(=O)c2ccccc21
active: Potency [15] 3.66 µM
inactive: cytotoxicity increase [1] 6.55% [at 15.8 µM] | cytotoxicity [2] 5.37% [at 15.8 µM] | cytotoxicity increase [3] 7.1% [at 15.8 µM] | cytotoxicity increase [4] 6.23% [at 15.8 µM] | activity change, negative = cytotoxic [5] 1.58% [at 15.8 µM] | activity change, negative = cytotoxicity [6] 20.7% [at 15.8 µM] | activity change, negative = cytotoxicity [7] 16.6% [at 15.8 µM] | activity change [8] 5.38% [at 15.8 µM, hits give high values] | activity change, negative = cytotoxicity [9] 6.06% [at 15.8 µM] | cytotoxicity increase [10] 19.4% [at 15.8 µM] | activity change, negative = cytotoxicity [11] 0.424% [at 19 µM] | viability change, negative = cytotoxic [12] 3.34% [at 19 µM] | outcome [14] | activity change, negative = cytotoxicity [16] -0.295% [at 19 µM] | viability change, negative = cytotoxic [17] 1.77% [at 19 µM] | viability change, negative = cytotoxic [20] -0.095% [at 19 µM] | activity change [18] 1.5% [at 18.9 µM]

CC(C)CC#N
active: Potency [20] 27.9 µM
inactive: Potency [1] | outcome [2] | Potency [3] | Potency [4] | Potency [5] | Potency [6] | Potency [7] | Potency [8] | Potency [9] | Potency [10] | outcome [11] | outcome [12] | Potency [19] | Potency [13] | Potency [15] | outcome [16] | outcome [18]

CCCCCCI
inactive: Potency [1] | outcome [2] | Potency [3] | Potency [4] | Potency [5] | Potency [6] | Potency [7] | Potency [8] | Potency [9] | Potency [10] | outcome [11] | outcome [12] | Potency [19] | Potency [13] | Potency [15] | outcome [16] | Potency [17] | Potency [20] | outcome [18]

CCN(CC)C(C)C(=O)c1ccccc1 (stereo not drawn)
inactive: Potency [1] | outcome [2] | Potency [3] | Potency [4] | Potency [5] | Potency [6] | Potency [7] | Potency [8] | Potency [9] | Potency [10] | outcome [11] | Potency [19] | outcome [14] | Potency [15] | outcome [16] | outcome [18]

CNC(=O)O/N=C(\C)SC
inactive: Potency [1] | outcome [2] | Potency [3] | Potency [4] | Potency [5] | Potency [6] | Potency [7] | Potency [8] | Potency [9] | Potency [10] | outcome [11] | outcome [12] | Potency [15] | outcome [16] | Potency [20] | outcome [18]

O=c1oc2ccccc2c(O)c1C1CCCc2ccccc21 (stereo not drawn)
inactive: Potency [1] | outcome [2] | Potency [3] | Potency [4] | Potency [5] | Potency [6] | Potency [7] | Potency [8] | Potency [9] | Potency [10] | outcome [11] | outcome [12] | Potency [13] | Potency [15] | Potency [17] | Potency [20] | outcome [18]

CCOC(=O)/C=C(C)/C=C/C[C@@H](C)CCCC(C)C
inactive: Potency [1] | outcome [2] | Potency [3] | Potency [4] | Potency [5] | Potency [6] | Potency [7] | Potency [8] | Potency [9] | Potency [10] | outcome [11] | outcome [12] | Potency [13] | outcome [14] | Potency [15] | outcome [16] | Potency [17] | Potency [20]

CCCCOP(=O)(O)OCCCC
inactive: Potency [1] | outcome [2] | Potency [3] | Potency [4] | Potency [5] | Potency [6] | Potency [7] | Potency [8] | Potency [9] | Potency [10] | outcome [11] | outcome [12] | Potency [19] | Potency [15] | outcome [16] | Potency [17] | Potency [20] | outcome [18]

OC(c1ccccc1)(c1ccccc1)C1CCNCC1
inactive: Potency [1] | outcome [2] | Potency [3] | Potency [4] | Potency [5] | Potency [6] | Potency [7] | Potency [8] | Potency [9] | Potency [10] | outcome [11] | outcome [12] | outcome [14] | outcome [16] | outcome [18]

CNC(=O)N(C)c1nc2ccccc2s1
inactive: Potency [1] | outcome [2] | Potency [3] | Potency [4] | Potency [5] | Potency [6] | Potency [7] | Potency [8] | Potency [9] | Potency [10] | outcome [11] | outcome [12] | Potency [19] | outcome [16] | Potency [17] | Potency [20] | outcome [18]
